Compound activity from PubChem.
Rows were chosen to be rich in hits. Some 20% of all compounds tested hit in one or more screens of this group.
Shiga toxin inh: inhibitors of Shiga toxin in Vero cells; inhibition, % at 38.7 µM; Vero cells, Shiga toxin protein synthesis inhibition reporter; 290,000 tested, 9.2% active; in the data active = inhibition mostly above about 28%, no sharp cut-off; inactive = mostly below about 43%; also: 0% is about no effect
HCMV inh: human cytomegalovirus inhibition; HFF cells, HCMV-luciferase reporter, 72 h; stronger effect = lower value; activity change, negative = inhibition, % at 57.5 µM; 410,000 tested, 4.5% active; in the data active = activity change below about -60%; inconclusive = no clear call, values can overlap the other calls; inactive = above about -39%; also: % is scaled to controls: 0 for no effect and ±100 for the full control effect
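Screen run at 2 compound doses on HFFs infected with reporter HCMV, MOI 1 PFU/cell. Luciferase activity from cell lysates at 72 h post infection gave inhibition relative to buffer-only and Salinomycin wells.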
Pf growth 48h: inhibits P. falciparum growth in the first generation, 48 h; P. falciparum luciferase growth in erythrocytes, 48 h; Potency, µM (titrated, usually from 28.7 µM), for the others: at the top dose activity change, negative = inhibition, usual class: inhibitors; 310,000 tested, 5.9% active; also: potency is read from the fitted curve at half-maximal effect; % is scaled to controls: 0 for no effect and ±100 for the full control effect
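Luciferase-expressing P. falciparum in infected erythrocytes (2% hematocrit, 0.1% parasitemia final) in RPMI 1640/0.5% Albumax were exposed to compound for 48 hours at 37 C, 5% CO2; growth read as luminescence.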
Pf growth 96h: P. falciparum growth inhibition at 96 hours; P. falciparum luciferase reporter growth, 96 h; AID 504834; 320,000 tested, 6.9% active; Potency, µM (highest dose often 28.7 µM), inactives show at the highest dose activity change, negative = inhibition, usual class: inhibitors; also: potency is read from the fitted curve at half-maximal effect; % is scaled to controls: 0 for no effect and ±100 for the full control effect
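Infected RBCs, 2% Hct / 0.05% parasitemia final; luciferase-reporter P. falciparum; cpd 96 h, 37 C, 5% CO2; luciferase detection reagent; luminescence.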
Cycloheximide cs: counter-screen hit for Shiga toxin inhibitors, cycloheximide | cell reporter, cycloheximide protein synthesis inhibition counterscreen | max response, % | 300,000 tested, 12% active; in the data active = max response mostly above about 13%, no sharp cut-off; inactive = mostly below about 14%; also: read at 38.3 µM for the half of the compounds with a filed dose; 0% is about no effect
* = called active by the depositor; i = inactive; ? = inconclusive; / = no result shown; [ ] = remark or other dose. Unless noted, calls follow the shape of the dose curve; as a rule, active = well fitted inhibition curve with a large enough effect; inconclusive = small, poorly fitted or top-dose-only effect, or another doubt; inactive = no such curve, though single readings can be large or run the other way.

SMILES	Shiga toxin inh	HCMV inh	Pf growth 48h	Pf growth 96h	Cycloheximide cs
O=C(Nc1cccc(C(=O)OCc2cc(=O)n3nc(C4CC4)sc3n2)c1)c1cccc(F)c1	/	3.0	/	/	/
COc1cc(NC(=O)Cn2nc(C(F)(F)F)c(Br)c2C)cc([N+](=O)[O-])c1	-4.5	-95.7*	?	?	-2.7
c1ccc(Cn2nnc3ccccc32)cc1	5.1	-22.4	0.0%	?	6.7
Cc1ccc(C(C)NC(=O)CSc2ccc(S(=O)(=O)N3CCOCC3)cn2)cc1C (stereo not drawn)	/	-25.3	11.7µM*	?	/
O=C(/C(Cl)=C/Nc1ccc(Br)cn1)C(F)(F)F	34.7	-4.3	0.0%	32.9%	16.0*
O=C(/C=C/c1ccccc1)NC(=S)Nc1ccc(N2CCOCC2)cc1	9.6	-12.9	5.4%	-15.3%	-2.2
Cn1cccc1C(=O)C(=O)Nc1ccc(Cl)cc1	81.0*	121.4	486.6%	111.5%	51.8*
CN(CC(=O)Nc1cccc(F)c1)C(=O)c1ccc(-c2cccc(C(F)(F)F)c2)o1	/	-21.6	0.329µM*	0.117µM*	/
Cc1ccc(-c2nnc(N3CCN(C(=O)CSc4ncn[nH]4)CC3)c3ccccc23)cc1	1.7	-4.6	10.4µM*	/	0.6
Cc1ccccc1Cn1nnc(-c2ccc(F)cc2)n1	29.9*	-75.2*	5.8%	36.6%	19.1*
O=C(CSc1nnc(Cc2ccccc2)o1)N1CCCC1	20.8	0.8	12.8%	-1.4%	16.0
CCC1CN(C(=O)N2CCC(C(=O)NCCCc3ccccc3)CC2)c2ccccc2O1 (stereo not drawn)	/	20.8	/	/	/
CCN(CC)S(=O)(=O)c1ccc(N2CCCC2)c(C(=O)OCC(=O)/C(C#N)=C(\C)N)c1	-4.5	-5.6	9.28µM*	0.0%	-4.0
CC(C)(C)NC(=S)Nc1cccc(C(F)(F)F)c1	4.3	?	?	?	7.8
Cc1cccc(-n2ncc(C(=O)N3CCN(C4CCCCC4)CC3)c2C2CCN(C(=O)OC(C)(C)C)CC2)c1	/	0.0	/	/	/
Cc1ccc(NS(=O)(=O)c2ccc3[nH]c4c(c3c2)CCCCC4)cc1	/	-20.2	/	/	/
CC(=O)Nc1ccc(S(=O)(=O)NCCCN2CCOCC2)cc1	-2.1	5.7	11.8%	-63.5%	7.7
Cc1ccccc1S(=O)Cc1ccc(C(=O)N2CCN(c3cccc(C)c3C)CC2)o1 (stereo not drawn)	/	-83.5*	/	/	/
COc1ccc(-c2csc(Nc3ccc(S(N)(=O)=O)cc3)n2)cc1	14.4	-29.6	-20.0%	/	7.5
Cc1ccc(-n2c3c(cc(C(=O)NCc4ccco4)c2=O)C(=O)CC(C)(C)C3)cc1	12.4	-14.9	?	0.465µM*	7.5
O=C(c1ccc(CS(=O)c2cccc(Cl)c2)o1)N1CCN(c2ccccn2)CC1 (stereo not drawn)	-5.5	-14.6	?	7.38µM*	24.2
CCCSc1ccc([C@H]2N[C@@](C)(C(=O)OC)[C@H]3C(=O)N(C)C(=O)[C@@H]23)cc1	/	-25.2	-7.5%	69.5%	/
N/C(=N\OC(=O)/C=C/c1ccccc1)c1ccccn1	30.2	7.9	-49.6%	22.7%	20.2*
O=C(/C=C/c1cccc([N+](=O)[O-])c1)NC(=S)Nc1ccc(CN2CCOCC2)cc1	-3.2	-72.4*	11.7%	-26.0%	-0.6
N/C(=N\OC(=O)/C=C/c1ccccc1)c1ccncc1	70.7*	23.2	106.9%	164.3%	21.4*
SMILES	Shiga toxin inh	HCMV inh	Pf growth 48h	Pf growth 96h	Cycloheximide cs
COc1ccc(C(C(=O)NC(C)(C)C)N(CCC(C)C)C(=O)CCC(=O)Nc2cc(C)on2)cc1 (stereo not drawn)	4.9	1.4	?	?	-3.4
COc1ccc(OCC(=O)N/N=C/c2cccc3cccnc23)cc1	/	72.6	/	/	/
COc1ccc(O)c(C(=O)/C=C/c2cc3ccccc3o2)c1	18.4	2.8	/	/	37.0
N#Cc1cc(-c2ccc(Cl)cc2)cn(Cc2c(Cl)cccc2Cl)c1=O	-6.7	-88.6*	-53.9%	-44.1%	-1.8
Cc1nc(NC(=O)c2ccccc2)sc1-c1csc(NCCc2ccccc2)n1	24.5	?	/	4.15µM*	8.8
CC(=O)Nc1nonc1-c1nnc(SCC(=O)Nc2c(C)cccc2C)n1-c1ccccc1	/	6.6	/	/	/
COCCCNC(=O)c1ccc2c3c(onc13)-c1ccccc1C2=O	69.4*	/	-87.9%	-24.0%	35.1*
CCn1c(C)c(C)c2cc(C(=O)NCC(C)c3ccccc3)ccc21 (stereo not drawn)	/	0.0	/	/	/
CCOc1[nH]n(-c2ccccc2)c(=O)c1C=Nc1ccc(OC)cc1	23.0	-18.1	0.0%	10.0%	14.5
CC1=C(c2ccc(C)c(C)c2)S(=O)(=O)N(Cc2ccc(C(=O)NCc3ccc(C)cc3)cc2)C1=O	/	2.7	/	/	/
CCOc1ccc(NC(=O)c2c(Nc3ccc(OC)cc3OC)sc(C(=O)c3ccc(Cl)cc3)c2N)cc1	/	-8.8	/	/	/
Cn1cccc1C(=O)C(=O)Nc1ccc(F)c(F)c1	82.2*	49.5	326.4%	i	44.6*
O=C(CCl)Nc1ccc(S(=O)(=O)Nc2nccs2)cc1	-4.1	-29.6	2.33µM*	1.47µM*	-3.7
Cc1sc2ncnc(Sc3nnnn3-c3ccc(Cl)cc3)c2c1C	8.3	52.8	8.28µM*	?	6.5
Cc1ccc2c(Cl)cc(Cl)c(OCC(=O)NC(C)(C)C)c2n1	-2.3	4.4	11.7µM*	?	-2.2
Cc1ccc2cc3cc(C(=O)NCCC(C)C)oc3nc2c1	-16.9	-21.3	10.4µM*	?	-2.4
CCCCNC(=O)[C@@H]1CSC2c3ccc(OC)c(OC)c3C(=O)N21 (stereo partly drawn)	16.7	?	9.7%	0.3%	-2.9
CC1=C(C(=O)N(C(C)C)C(C)C)CC(CC(=O)NCCN2CCOCC2)C(=O)N1Cc1ccccc1 (stereo not drawn)	/	-3.2	/	/	/
COc1ccc(NC(=O)NCCc2cccc(Cl)c2)cc1OC	39.5	-32.0	?	-4.0%	34.4*
CC(C)(C)OC(=O)N1CCC[C@H]1c1nnc(SCc2c(Cl)cccc2Cl)o1	-11.1	37.6	9.28µM*	?	-1.7
Cc1nn(Cc2ccccc2)c(Cl)c1/C=C1\NC(=S)NC1=O	-1.8	24.5	20.3%	9.6%[1.15 µM]	-1.1
CCOC(=O)c1scc(-c2ccccc2)c1S(=O)(=O)Nc1ccccc1OC	/	-11.1	/	/	/
O=C(CS(=O)(=O)c1ccccc1)N1CCCCC1	1.4	15.8	10.3%	2.62µM*	9.3
O=C1CCC(C(=O)OCc2nnc(-c3ccccc3)o2)=NN1	/	5.7	60.3%	28.6%	/
CCOC(=O)[C@]12CCCC=C1N(Cc1ccco1)C(=O)[C@H](CC(=O)NCCCN1CCCC1=O)C2	/	6.2	/	/	/
